Experimental findings from PubChem BioAssay AID652039 (The Scripps Research Institute Molecular Screening Center, 2013) are described below.

SMILES strings stand for the structures. “And” between values parts separate entries of the source, which are not always exact repeats. Equal entries are not always repeated. The whole screen tested about 370,000 compounds, of which about 3,300 (0.89%) were called active. Shown is part of a subset that was picked to be rich in actives. A number with no mark means an inactive call.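 How the source made its calls: active means activation above the mean of all tested compounds plus 3 SD, computed per campaign excluding outliers beyond control limits (cut at about 13% in these data); inactive means the rest.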

The target in this experiment is Kallikrein-7 (Homo sapiens) (UniProt P49862). The experiment can be described thus: proKLK7 zymogen activators, primary screen, biochemical, fluorescence intensity (AID 652039). The conditions noted are these: purified proKLK7, EDANS-DABCYL substrate fluorescence; at 7 µM; hits give high values; 100% is mature enzyme control, 0% vehicle.
Kallikrein-7 (Homo sapiens), sequence (P49862 whole entry, looked up): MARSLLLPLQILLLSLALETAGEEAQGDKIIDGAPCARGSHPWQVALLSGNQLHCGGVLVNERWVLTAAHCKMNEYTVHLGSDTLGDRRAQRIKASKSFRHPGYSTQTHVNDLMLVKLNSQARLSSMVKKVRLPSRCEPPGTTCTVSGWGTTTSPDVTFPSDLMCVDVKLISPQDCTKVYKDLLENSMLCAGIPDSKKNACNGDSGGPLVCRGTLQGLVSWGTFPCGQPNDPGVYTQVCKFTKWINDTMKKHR
With `CCC(=O)OCCCN1C(=O)CCC12CCC(c1ccccc1)CC2` (stereo unspecified), the activation was -0.27%.
Next, `CC(CCN1CCC(C(O)(c2ccccc2)c2ccccc2)CC1)Oc1ccc(C(F)(F)F)cc1` (stereo unspecified): -0.17%; `CNc1cncc(-c2ccc(NS(C)(=O)=O)cc2)n1`: 128% (active).
As for `COc1cccc(-c2nc3n(n2)C(c2ccccc2Cl)C(C(N)=O)=C(C)N3)c1` (stereo unspecified), the figure is 0.67%; as for `CCN(CC)C(=O)CC[C@@H]1CC[C@]2(CCCN(S(=O)(=O)C3CCCCC3)C2)O1`, -0.08%; as for `CCC(C)(C)NC(=O)C(c1ccccn1)N(C(=O)c1csnn1)c1ccccc1` (stereo unspecified), 0.19%.
As for `CCCCNC(=O)C[C@H]1C(=O)N(Cc2ccc(OC)cc2)C2=CCCC[C@@]21C(=O)OCC`, the figure is -0.1%; as for `O=C(Nc1ccccc1)N1CCN(Cc2nc3ccccc3c(=O)[nH]2)CC1`, 0.5%.
For the compound `COc1cccc(NC(=O)CN(C)C(=O)/C=C/c2cc(OC)ccc2OC)c1`, the activation is 58% (active).
Next, `C=CCn1c(SCC(N)=O)nnc1-c1ccccc1OC`: -0.28%; `CCC(NC(=O)C1C2C=CC3(CN(Cc4ccccc4)C(=O)C13)O2)c1ccccc1` (stereo unspecified): -0.29%.
Next, `CCCc1cc(=O)oc2c(C)c(OCC(=O)N3CCC(C(=O)O)CC3)ccc12`: 0.06%; `COC(=O)c1ccc(C2C3=C(Nc4nnnn42)c2ccccc2OC3)cc1` (stereo unspecified): 30.4% (active).
On to `C#Cc1cc(N2CCN(C(=O)c3ccoc3)CC2)n2nc(-c3cccc(Cl)c3)cc2n1`, for which the activation is -41%.
Next, `O=C1NC(c2ccccc2)Oc2ccccc21` (stereo unspecified): -2.02%; `Cc1sc2nc(SCC(=O)c3ccc(O)c(O)c3)n(Cc3ccco3)c(=O)c2c1C`: -0.81%; `Cc1ccc(-c2nn(-c3ccccc3)cc2/C=C/C(=O)Nc2cccc(S(N)(=O)=O)c2)cc1`: 302% (active).
Next, `COc1ccc(C2CC(c3cccs3)Nc3nnnn32)cc1` (stereo unspecified): 0.65%; `O=C(CCCCCN1C(=O)C2C3C=CC(C3)C2C1=O)Nc1ccccc1` (stereo unspecified): -1.05%; `Cc1ccc(-n2c(SCC(=O)Nc3ccc(S(=O)(=O)Nc4nccs4)cc3)nnc2-c2ccccn2)cc1`: 0.68%.
As for `CCOC(=O)[C@]12CCCCC/C=C\1N(Cc1ccc(OC)cc1)C(=O)[C@H]2CC(=O)NCCCN1CCCC1=O`, the figure is -0.22%.
With `Cc1cc(S(=O)(=O)c2cc3ccc(O)c(C)c3oc2=O)ccc1F`, the activation was 22.6% (active).
Next, `CCc1cc(=O)oc2cc(C)cc(OC(C)C(=O)O)c12` (stereo unspecified): 3.59%; `CC(=O)c1cc(-c2ccc3ccccc3c2)c(=O)n2c1CCC2`: 0.82%.
Consider `COc1cccc(Cn2cc(COC(=O)Nc3ccc(F)cc3)nn2)c1`, for which the activation was -0.1%.
Consider `COc1ccc(-c2cc(C(F)(F)F)nc(S(C)(=O)=O)n2)cc1OC`, for which the activation is 15.4% (active).
Next, `O=C(NCc1ccco1)c1cnn2c(C(F)(F)F)cc(-c3ccco3)nc12`: 0.06%; `CCCCNC(=O)C[C@H]1C[C@@]2(C(=O)OC)C(=C[C@H](COCc3ccccc3)O[C@@H]2C)N(Cc2ccc(Cl)cc2Cl)C1=O`: -0.06%.
Next, `COC(=O)C1CN(CCc2ccccc2)CCS(=O)(=O)N1Cc1cccc(Cl)c1` (stereo unspecified): -0.14%; `CCCc1nnc(NC(=O)CCC(=O)N2CCN(S(=O)(=O)c3ccc(OC)cc3)CC2)s1`: -0.03%; `COc1ccc(C)cc1N(C)C(=O)c1coc(=O)c2ccccc12`: 0.1%.
As for `CN(C)C(=O)c1coc2nc3ccccc3nc12`, the figure is 39.4% (active); as for `CN(C)C(=O)c1cc(Br)ccc1Cl`, -0.57%.
As to `C=CCN(C)CC#Cc1ccccc1`, the activation is -0.36%.
For `CCCCCN1CCCCC(NC(=O)C(C)CCC)C1=O` (stereo unspecified), the activation is 0.5%.
As for `O=C(CNS(=O)(=O)c1ccccc1F)N1CCN(c2ccccn2)CC1`, the figure is -0.03%; as for `CN(C)CCNC(=O)c1ccc(Cl)c2cc3ccccc3nc12`, 6.31%.
Next, `CCOc1ccccc1-c1cc(C(=O)N/N=C(\C)c2cccnc2)c2ccccc2n1`: -4.03%; `O=C(NCCN1CCOCC1)c1cc(-c2cccs2)nc2ccccc12`: 18.3% (active).
In the case of `O=C(NNC(=O)c1cc(-c2ccccc2Cl)nc2ccccc12)c1csc(N2CCOCC2)n1`, the activation was -0.59%.
Next, `O=C(NCCCN1CCOCC1)c1cnn2c(-c3ccccc3)cc(-c3ccccc3)nc12`: -3.01%; `CCCCN(C)CCCNC(=O)c1cc(-c2cccs2)nc2ccccc12`: 47.9% (active).
As for `O=C(NCCc1c[nH]c2ccccc12)OCc1cn(-c2c(F)cccc2F)nn1`, the figure is 0.33%.
Next, `CN(C)Cc1c(O)ccc2occ(C(O)c3ccccc3)c12` (stereo unspecified): -0.59%.
As for `O=C(c1c[nH]c2ccccc12)N1CCC(Oc2cccnc2)CC1`, the activation is 0.8%.
As for `O=C1NC(c2cccc(Cl)c2)Nc2ccccc21` (stereo unspecified), the figure is 13.9% (active); as for `O=C(CCCCCN1C(=O)C2C3C=CC(C3)C2C1=O)Nc1ccccn1` (stereo unspecified), 0.09%.
As for `Cc1cccc(NC(=O)c2ccc3c(=O)n(CC4CCCO4)c(=S)[nH]c3c2)c1` (stereo unspecified), the figure is -0.97%; as for `Cc1cc(C(=O)NN=C/C=C/c2ccco2)n[nH]1`, 0.51%; as for `CCCN1CCN(C(=O)Cn2ncc3ccccc32)CC1`, -0.42%.
As for `CCC1=C(C(=O)OC)C(c2cc(OC)ccc2OC)C(C#N)=C(N)O1` (stereo unspecified), the figure is 15.6% (active); as for `O=C1Nc2ccccc2OC1CC(=O)N1CCCCCCC1` (stereo unspecified), 0.05%; as for `O=C(NCc1cccnc1)c1cc(S(=O)(=O)N2CCOCC2)c(Cl)cc1Cl`, -0.01%.
Regarding `CCCn1c(=NC(C)=O)c(C(=O)OCC)cc2c(=O)n3ccccc3nc21`, the activation is 24.2% (active).
Next, `CCc1c(C)nc2c(OC)cccc2c1Cl`: 0.96%.
Next, `Cc1ccccc1CN1CCCCC(NC(=O)c2cccc(C#N)c2)C1=O` (stereo unspecified): -1.15%; `COc1cccc(NC(=O)CN(C)C(=O)c2ccccc2CCc2ccccc2)c1`: 0.07%.
As for `COc1ccc2c3c(c(=O)oc2c1OCC(=O)C(C)(C)C)CCCC3`, the figure is 2.75%.
With `Cc1ccccc1NC(=O)COC(=O)c1ccc(Sc2ncn[nH]2)c([N+](=O)[O-])c1`, the activation was 0.34%.
In the case of `CC(C)(C)C(=O)N1CCC[C@@]1(CO)C(=O)O`, the activation is 0.12%.
On to `CC(=O)OC12CCCN(C1)/C(=C/c1ccncc1)C2` (stereo unspecified), for which the activation is 0.51%.
As for `CN(C(=O)c1ccccn1)c1nnc(-c2ccccn2)s1`, the figure is 26.2% (active); as for `CCCc1cc(=O)oc2c(C)c(OCC(=O)Nc3ccccn3)ccc12`, -0.69%.
Next, `CCOc1ccc(N2C(=O)CC(N(CCc3ccc(OC)c(OC)c3)C(=S)Nc3ccccc3)C2=O)cc1` (stereo unspecified): 0.29% and 0.35%.
Take `CCN(CC)C(=O)CC[C@H]1CC[C@]2(CCCN(Cc3ccc(Cl)cc3)C2)O1`: the activation was 0.06%.
Next, `O=C(NCCN1CCN(Cc2ccccc2)CC1)c1cc2c(=O)[nH]c3ccccc3c2s1`: -1.14%; `Cc1cc(=O)[nH]c(SCC(=O)Nc2ccc(F)cc2F)n1`: -0.3%; `CCCN(CCC)C(=S)Nc1cc(C(=O)OC)ccc1C(=O)OC`: 0.15%.
Take `COc1ccc(C(=O)/C=C/c2ccc(-c3ccccc3)cc2)cc1CSCC(=O)O`: the activation is -2.22%.
As for `COc1cc(Cl)c(C)cc1NC(=O)COC(=O)c1cc(SC)ccc1Cl`, the figure is -0.31%; as for `COC(=O)c1ccc(C(=O)OC)c(NC(=S)N2CCCCC2)c1`, -1.87%.
As for `Cc1cccc(C)c1NC(=O)COC(=O)c1c(C)nn(-c2ccccc2)c1C`, the figure is 0.05%; as for `FC(F)(F)c1cccc(Cn2ccc3ccc(-c4ccc5ccn(Cc6ccccc6)c5c4)cc32)c1`, -1.25%; as for `COc1ccc(CCNC(=O)C(=O)Nc2ccc3nc4n(c(=O)c3c2)CCCCC4)cc1OC`, 0.82%.
With `COc1cc(NC(=O)c2ccccc2NS(=O)(=O)c2ccc(Cl)s2)cc(OC)c1`, the activation is 0.45%.
As for `C=CCN1C(=O)[C@@H](CC(=O)N2CCN(C(=O)c3ccco3)CC2)[C@]2(C(=O)OC)CCCCC=C12`, the figure is 0.64%; as for `Cc1c(OC(C)C(=O)N[C@@H](Cc2ccccc2)C(=O)O)ccc2c3c(c(=O)oc12)CCCC3` (stereo partly specified), -18.9%; as for `COC(=O)C1CN(Cc2cn(Cc3ccc(F)cc3)nn2)CCS(=O)(=O)N1Cc1ccc(Cl)cc1` (stereo unspecified), -0.37%.
Next, `Cc1nc2ccccc2cc1O`: 41.8% (active); `COC(=O)c1ccccc1-n1cc(COC(=O)NCCc2ccccc2)nn1`: -0.71%; `COc1ccc(C(=O)NCC2CCCN2S(=O)(=O)c2cccs2)cc1OC` (stereo unspecified): 0.25%.
As for `Cc1ccc(CN2CCCCC(NC(=O)C3CCCCC3)C2=O)cc1` (stereo unspecified), the figure is -0.03%; as for `Nc1nc2ncccn2c1-c1ccccc1`, 5.34%; as for `Cc1cc2cc3n(c2nn1)N=C(Cl)CC3`, 24.3% (active).
In the case of `COc1ccc(OCC(=O)N2CCN(C(=O)c3cccs3)CC2)cc1`, the activation was 0.07%.
Next, `O=C1OCCN1C(=O)[C@H]1[C@H](c2ccccc2)C(c2ccc(F)cc2)=NN1c1ccccc1`: -23.2%.
